This note sets out measurements from PubChem BioAssay.

Experiment [1] concerns Plasmodium falciparum Sir2 (PF13_0152, Sir2A). The experiment in a line: Plasmodium falciparum Sir2A binding compounds – biochemical, small-molecule microarray, 635 nm fluorescence, primary screen (AID 1098).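 Also: score merges spot fluorescence intensity with its signal-to-noise ratio.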 To be noted: fluorescence 635 nm, higher = more signal.
The nature of experiment [2]: probe aDKK1 binding to arrayed compounds – biochemical, biotinylated probe, 635/667 nm fluorescence, primary screen (AID 1099).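 Also: score merges 667nm spot fluorescence with signal to noise across triplicate slides; reference of the scale not given here.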 Conditions: small-molecule microarray, higher = more signal.
Experiment [3] can be described thus: probe aCHRDL2 binding to arrayed compounds – biochemical, biotinylated probe, 635/667 nm fluorescence, primary screen (AID 1100). To be noted: small-molecule microarray, higher = more signal.
A short description of experiment [4]: change in splice reporter luminescence, either direction, cell-based, HEK293, spliceosome inhibition project, primary screen (AID 1101).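 Also: HEK293 cells carrying a splicing-competent luciferase reporter gene; test concentration not given here.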 Conditions: HEK293 splicing luciferase reporter, 24 h, higher = more signal, called active from +8 up or from −8 down.
Experiment [5] has as its target Fibroblast growth factor 10 (Homo sapiens) (UniProt O15520). Nature of the experiment: compounds binding fibroblast growth factor 10 – biochemical, small-molecule microarray, 635 nm fluorescence, primary screen (AID 1102). Conditions: FGF10 binding, fluorescence 635 nm, higher = more signal.
In experiment [6] the test system is glycogen synthase kinase-3 (GSK3A per assay name; protocol says GSK3B). Nature of the experiment: compounds binding glycogen synthase kinase-3 – biochemical, small-molecule microarray, 635 nm fluorescence, GSK3A, primary screen (AID 1103). Also: the record names both GSK3A and GSK3B. To be noted: fluorescence 635 nm, higher = more signal.
The target of experiment [7] is Epidermal growth factor receptor (Homo sapiens) (UniProt P00533). The experiment in a line: compounds binding epidermal growth factor receptor – biochemical, small-molecule microarray, 635 nm fluorescence, primary screen (AID 1104).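 Also: score merges 667 nm emission intensity with spot signal to noise over triplicate slides.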 To be noted: EGFR binding, higher = more signal.
Sequence of Epidermal growth factor receptor (Homo sapiens) (P00533 whole entry, looked up): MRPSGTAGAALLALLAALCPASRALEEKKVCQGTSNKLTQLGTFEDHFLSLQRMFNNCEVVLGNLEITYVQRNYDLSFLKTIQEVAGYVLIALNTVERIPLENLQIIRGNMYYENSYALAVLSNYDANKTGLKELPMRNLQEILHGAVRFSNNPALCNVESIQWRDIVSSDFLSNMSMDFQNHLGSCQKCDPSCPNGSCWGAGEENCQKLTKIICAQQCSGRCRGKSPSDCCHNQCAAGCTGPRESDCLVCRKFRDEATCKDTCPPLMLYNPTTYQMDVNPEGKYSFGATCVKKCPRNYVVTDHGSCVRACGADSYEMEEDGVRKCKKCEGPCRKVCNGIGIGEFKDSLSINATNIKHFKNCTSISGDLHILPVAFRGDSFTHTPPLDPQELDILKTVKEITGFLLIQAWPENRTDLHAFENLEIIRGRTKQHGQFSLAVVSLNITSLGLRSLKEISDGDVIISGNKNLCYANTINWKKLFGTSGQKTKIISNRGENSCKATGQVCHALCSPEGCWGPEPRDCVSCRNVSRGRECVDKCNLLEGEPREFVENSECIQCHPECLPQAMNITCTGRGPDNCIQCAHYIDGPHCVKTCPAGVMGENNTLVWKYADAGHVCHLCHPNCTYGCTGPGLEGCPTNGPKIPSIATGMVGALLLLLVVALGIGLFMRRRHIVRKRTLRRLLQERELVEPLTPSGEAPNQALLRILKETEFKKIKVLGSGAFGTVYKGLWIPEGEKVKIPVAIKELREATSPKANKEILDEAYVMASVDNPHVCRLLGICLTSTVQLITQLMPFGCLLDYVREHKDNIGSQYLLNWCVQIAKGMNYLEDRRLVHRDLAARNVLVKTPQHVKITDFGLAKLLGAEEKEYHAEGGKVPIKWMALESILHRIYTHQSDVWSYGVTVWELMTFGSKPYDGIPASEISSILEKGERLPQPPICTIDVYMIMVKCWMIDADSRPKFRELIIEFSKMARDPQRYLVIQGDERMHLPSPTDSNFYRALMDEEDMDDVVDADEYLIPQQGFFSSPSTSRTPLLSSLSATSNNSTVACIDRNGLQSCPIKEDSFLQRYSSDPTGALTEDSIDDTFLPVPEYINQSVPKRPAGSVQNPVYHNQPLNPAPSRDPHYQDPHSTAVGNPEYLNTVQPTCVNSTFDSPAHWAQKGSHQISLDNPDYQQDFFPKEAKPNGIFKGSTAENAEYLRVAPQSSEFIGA
The target in experiment [8] is Follistatin-related protein 3 (Homo sapiens) (UniProt O95633). The experiment in a line: compounds binding follistatin-related protein 3 – biochemical, small-molecule microarray, 635 nm fluorescence, primary screen (AID 1105).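 Also: score merges emission near 667 nm and signal to noise per printed spot across three slides.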 To be noted: FSTL3 binding, higher = more signal.
Sequence of Follistatin-related protein 3 (Homo sapiens) (O95633 whole entry, looked up): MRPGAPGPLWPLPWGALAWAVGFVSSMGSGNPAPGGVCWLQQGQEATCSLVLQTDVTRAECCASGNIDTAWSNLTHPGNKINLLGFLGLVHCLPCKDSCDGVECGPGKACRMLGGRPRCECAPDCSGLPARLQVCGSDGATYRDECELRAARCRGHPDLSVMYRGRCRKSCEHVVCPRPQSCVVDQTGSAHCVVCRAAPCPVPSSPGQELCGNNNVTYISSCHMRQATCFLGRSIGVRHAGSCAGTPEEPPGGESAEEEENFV
Experiment [9] deals with Dickkopf-related protein 1 (Homo sapiens) (UniProt O94907). Nature of the experiment: small molecules binding DKK1 protein – biochemical, small-molecule microarray, 635 nm fluorescence scan, primary screen (AID 1106).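 Also: score merges emission near 667 nm with signal to noise over three replicate slides.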 Conditions: higher = more signal.
Sequence of Dickkopf-related protein 1 (Homo sapiens) (O94907 whole entry, looked up): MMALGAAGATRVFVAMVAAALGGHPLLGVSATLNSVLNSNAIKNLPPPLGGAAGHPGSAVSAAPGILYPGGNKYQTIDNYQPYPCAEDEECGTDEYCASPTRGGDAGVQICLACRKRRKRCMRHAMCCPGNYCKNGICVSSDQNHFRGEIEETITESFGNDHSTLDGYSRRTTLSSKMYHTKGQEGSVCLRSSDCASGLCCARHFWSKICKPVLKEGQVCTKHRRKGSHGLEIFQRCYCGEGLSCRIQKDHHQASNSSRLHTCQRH
In experiment [10] the test system is Inhibin beta A chain (activin A). The experiment in a line: small molecules binding activin A – biochemical, small-molecule microarray, 635 nm fluorescence scan, primary screen (AID 1107).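 Also: mouse activin A protein probed at 4.33 µg/mL on printed slides; score merges bound-protein fluorescence near 667 nm with spot signal-to-noise.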 To be noted: INHBA, higher = more signal.

Each structure is given as a SMILES string. Calls of active or inactive are those of the source.

Sequence of Fibroblast growth factor 10 (Homo sapiens) (O15520 whole entry, looked up): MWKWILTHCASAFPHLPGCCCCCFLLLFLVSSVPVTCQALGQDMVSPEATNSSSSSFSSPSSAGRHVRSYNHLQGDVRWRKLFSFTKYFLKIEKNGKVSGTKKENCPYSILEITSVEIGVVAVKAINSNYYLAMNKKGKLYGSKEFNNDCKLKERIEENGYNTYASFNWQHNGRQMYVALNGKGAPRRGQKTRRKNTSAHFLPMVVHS

Turning to `Cc1ccc(C(C)C)n1C(=O)OC(C)(C)C`, the composite z-score was -0.0286 in experiment [1]; -0.271 in [2]; -0.611 in experiment [3]; 0.789 in experiment [5]; 0.61 in [6]; 0.55 in experiment [7]. In addition, the composite z-score in experiment [8] was 0.807; in experiment [9], 0.768; in experiment [10] it was -0.124. For the same compound, the z-score in experiment [4] was -1.45 (inactive).

On to `CCOC(=O)[C@H](Cc1ccccc1)NC(=O)CCC1CC(OC(=O)NCc2ccc3c(c2)OCO3)CC2(CCCC(COC(=O)NCCc3ccc(Cl)cc3)O2)O1` (stereo not given in full), for which the composite z-score in experiment [1] was 0.667; in [2], -0.188; in experiment [3] it was -0.509; in experiment [5], 0.471; in experiment [6], 1.27; in experiment [7], 0.549. Moreover, the results for the composite z-score in experiment [8], in experiment [9] and in [10] were 0.69, 0.531 and 0.0209, respectively. Besides, in [4], the z-score was -2.3 (inactive).

As for `CO[C@H]1COC(=O)CCC[C@H](C)[C@H](OC)COC(=O)CC=C[C@@H]1C`, the composite z-score in [1] is 1.49; in experiment [2] it was -0.427; in experiment [3], -0.931; in experiment [5] it was -0.0317; in experiment [6], 0.0951; in [7], 0.822. Besides, the composite z-score in experiment [8] was found to be 1.04; in experiment [9], 0.872; in [10], 1.43. Moreover, the z-score in experiment [4] is -1.39 (inactive).

In the case of `O=C1C=C[C@@H](O)[C@@H]2[C@@H]3C(=O)N(Cc4ccc5c(c4)OCO5)C(=O)[C@@H]3CC[C@@H]12`, the composite z-score is 0.382 in experiment [1]; -0.0574 in [2]; -0.528 in experiment [3]; 0.515 in experiment [5]; 0.719 in [6]; 0.523 in experiment [7]. In addition, the composite z-score in experiment [8] is 0.579; in [9], 0.615; in experiment [10], -0.513. The z-score in experiment [4] was -0.5 (inactive).

Take `COC(=O)CC=C[C@@H](C)[C@@H](C=NOC[C@@H](C)[C@H](OCc1ccccc1)C(C)C)OC`: the composite z-score was 0.161 in experiment [1]; -0.325 in experiment [2]; -0.208 in experiment [3]; 0.286 in experiment [5]; 0.103 in experiment [6]; 0.146 in experiment [7]. The composite z-score is 0.102 in [8], 0.426 in experiment [9] and -0.283 in experiment [10]. Also, the z-score in experiment [4] was -0.201 (inactive).

On to `CO[C@H]1COC(=O)CC=C[C@H](C)[C@H](OC)COC(=O)[C@@H](C)NC(=O)CC=C[C@@H]1C`, for which the composite z-score in [1] is 1.65; in experiment [2], -0.407; in [3], -1.19; in experiment [5] it was 0.777; in [6], 0.507; in [7], 0.383. Besides, the composite z-score came out at 1.36 in experiment [8], 1.56 in experiment [9] and 1.64 in experiment [10]. Also, the z-score in [4] was -0.59 (inactive).

`CC(=O)OC[C@H]1O[C@H](C#CCCc2ccccc2)C=C[C@@H]1OC(C)=O`: the composite z-score in [1] was 1.05; in experiment [2], -0.0993; in experiment [3], -0.438; in experiment [5], 0.787; in [6] it was -0.113; in [7], 0.187. The composite z-score in experiment [8] is 0.981; in [9] it was 1.02; in [10], 0.309. The z-score in [4] is 0.181 (inactive).

As for `C[C@@H](c1ccccc1)N1C(=O)[C@H]2[C@H]3[C@H](O)[C@H](O)CC(=NOC[C@@H](O)COCc4ccco4)[C@H]3CC[C@H]2C1=O`, the composite z-score is 0.975 in [1]; -0.427 in [2]; -1.27 in experiment [3]; -0.185 in [5]; 1.21 in experiment [6]; 1.07 in [7]. Besides, the values for the composite z-score in experiment [8], in experiment [9] and in [10] were 1.14, 1.59 and 0.574, respectively. Moreover, the z-score in [4] was 0.319 (inactive).

As for `CC(C)=NO[C@@H](C)c1cn([C@H](CO)Cc2ccccc2)nn1`, the composite z-score in [1] is 0.8; in experiment [2] it was 0.0454; in experiment [3], -0.832; in experiment [5] it was 0.393; in [6], 0.523; in [7], 0.303. Further, the composite z-score was 0.345 in experiment [8], 0.27 in experiment [9] and 0.111 in experiment [10]. Further, in experiment [4], the z-score was -0.937 (inactive).

For `C#CCCCON=C1C[C@@H](O)[C@@H](O)[C@@H]2[C@@H]3C(=O)N([C@@H](C)c4ccccc4)C(=O)[C@@H]3CC[C@@H]12`, the composite z-score was 0.563 in experiment [1]; -0.292 in experiment [2]; 0.0951 in experiment [3]; -0.723 in [5]; -0.521 in experiment [6]; 0.377 in [7]. Moreover, the composite z-score in experiment [8] was -0.447; in experiment [9] it was -0.67; in experiment [10] it was 0.718. Also, the z-score in experiment [4] is -0.0154 (inactive).

`CC(CCC(=O)OC[C@H]1O[C@H](C#Cc2ccccc2)C=C[C@@H]1Oc1ccc(C)cc1)=NOC(C)CN1CCCCc2nc(C)c(C)cc21` (stereo not given in full): the composite z-score in [1] was 0.508; in [2], -0.241; in experiment [3], 0.159; in [5] it was 0.0616; in experiment [6] it was -0.555; in experiment [7] it was -0.598. For the same compound, the values for the composite z-score in experiment [8], in experiment [9] and in experiment [10] were -0.159, 0.191 and 0.69, respectively. Besides, the z-score in experiment [4] is -0.176 (inactive).

As for `COC(=O)[C@H](C)NC(=O)CCC1CC(OC(=O)NCc2cccc3ccccc23)CC2(CCCC(COC(=O)NCc3ccccc3)O2)O1` (stereo not given in full), the composite z-score in experiment [1] was 0.537; in [2], -0.132; in experiment [3], -0.459; in experiment [5], 0.625; in experiment [6] it was 1.04; in experiment [7], 0.445. The composite z-score in experiment [8] was 0.918; in experiment [9] it was 0.667; in experiment [10] it was -0.0949. Further, the z-score in [4] was -0.829 (inactive).

For `CC(CCN1CCCc2nc(C)c(C)cc21)=NO[C@H](C)c1cn([C@@H]2COC[C@H]2O)nn1`, the composite z-score in experiment [1] was 0.389; in [2], -0.156; in experiment [3], -0.519; in experiment [5] it was 0.667; in [6], 1.11; in [7], 1.06. The composite z-score in experiment [8] is 0.884; in [9], 0.902; in experiment [10], 1.26. The z-score in experiment [4] is 0.169 (inactive).

`C[C@H]1CC[C@@H](C(=O)O)N[C@@H]1c1cccc(N2CCCC2=O)c1`: the composite z-score in [1] was 0.0371; in experiment [2] it was -0.154; in experiment [3], -0.496; in experiment [5] it was 0.184; in experiment [6] it was 0.631; in [7], 0.376. The composite z-score in experiment [8] came to 0.285; in experiment [9], 0.153; in [10] it was 0.292. Besides, in [4], the z-score is -0.00389 (inactive).
